# PubChem BioAssay AID463173 (ICCB-Longwood Screening Facility, Harvard Medical School, 2010)
# Screen size: about 52,000 compounds; about 4,300 (8.3%) were called active. This excerpt belongs to a sample that is enriched for actives. Values without a mark were called inactive. No stated cut-off is given here; in the data, active means survival mostly below about 52% (no sharp cut-off); inactive means mostly above about 56%.
# Tested on: DeltatarO mutant
# Assay: growth inhibition of S. aureus wild type versus tarO mutant, primary screen, teichoic acid synthesis inhibitors, RN4220, OD600 (AID 463173)
# Conditions: OD600, 18 h, hits give low values, screened at 18.75 µg/mL (by protocol)
row,Structure (SMILES),survival
1,Cn1cnnc1SCC(N)=O,99%
2,COC(=O)c1cc2c(ccn2-c2ccc(F)cc2)n1CC(=O)N1CCCCC1,97%
3,CCC1CN(C(=O)NCc2ccc(F)cc2)c2cc(C)ccc2O1 (stereo not given),52%
4,O=C(Nc1ccc2c(c1)OCCO2)C1CCCN(S(=O)(=O)Cc2ccccc2)C1 (stereo not given),102%
5,Cc1cccc(-c2nn3c(=O)cc(CN4CCN(C(=O)c5ccccc5Br)CC4)nc3s2)c1,100%
6,CCOc1ccc(CNC(=O)C2Cc3ccccc3N2C(=O)CC)cc1OC (stereo not given),78%
7,N#Cc1cn(-c2ccccc2)nc1-c1cccnc1,73%
8,CCCCN(C)CCNC(=O)c1cc(-c2ccc(Cl)s2)nc2ccccc12,62%
9,O=C1CC(N2CCC(c3nc4ccccc4[nH]3)CC2)C(=O)N1 (stereo not given),84%
10,Cc1ccc(Cl)c2c1N[C@@H](c1ccc(C(=O)O)cc1)[C@H]1CC=C[C@@H]21,-10% (active)
11,COc1ccc(Cl)cc1NCc1nnc2n1CCCCC2,8% (active)
12,COc1ccc(OC)c(C2C(C(N)=O)=C(C)Nc3nc(-c4cccc(Cl)c4)nn32)c1 (stereo not given),113%
13,O=C(NCCc1ccccc1)c1cc(Sc2cccc(Cl)c2)nc2ccccc12,88%
14,Cc1cc2c(cc1C)C(C)CC(C)(C)N2 (stereo not given),94%
15,Nc1c(C(=O)Nc2ccc(Cl)cc2F)sc2nc(-c3cccs3)ccc12,58%
16,Cc1ccc(-c2noc(-c3ccc(NCc4ccco4)c([N+](=O)[O-])c3)n2)cc1,98%
17,COC(=O)c1ccc(NC(=O)Cn2c(=O)oc3ccccc32)cc1,69%
18,CCN(c1ccccc1)S(=O)(=O)c1nnc(NC(=O)c2ccco2)s1,39% (active)
19,Cc1cccc(-c2nc(SCC(=O)Nc3cccc(C(F)(F)F)c3)n3[nH]c(=O)cc3n2)c1,0% (active)
20,O=C(Nc1nccs1)c1ccc(-c2ccc(Cl)cc2)o1,35% (active)
21,O=C(c1cc2ccccc2oc1=O)N1CCN(c2ccc(Cl)cc2)CC1,66%
22,CCOc1ccc(C2C(C(=O)Nc3ccc(C)cc3C)=C(C)Nc3c(C(=O)Nc4ccc(C)cc4)cnn32)cc1OC (stereo not given),94%
23,COc1ccccc1N1CCN(c2ncnc3c2cnn3-c2ccc(C)cc2)CC1,91%
24,Cc1ccc(-n2ncc(C(=O)NCc3ccccc3C)c2-n2cccc2)cc1,74%
25,CCOC(=O)C1CCN(C(=O)c2ccc3c(c2)sc2nc(-c4ccc(OCC)cc4)cn23)CC1,69%
26,COc1ccc(Cc2nc3ccccc3n2Cc2ccccc2F)cc1,18% (active)
27,Cc1ccc(-c2nc3ccccc3o2)cc1NC(=O)Cc1ccc(Cl)cc1,73%
28,COc1ccc(CCNc2nc3c(c(=O)n(C)c(=O)n3C)n2Cc2ccc(F)cc2)cc1OC,90%
29,CCc1nn(CC(=O)Nc2ccc(N(CC)CC)cc2C)c(=O)c2cc3sccc3n12,77%
30,COc1ccccc1CCNC(=O)C1CCN(c2nnc(C)c3c(C)n(-c4ccc(C)cc4)nc23)CC1,85%
